The panel holds about 83,000 compounds, 20% with a hit somewhere; the sample as a whole holds those more often.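 Values shown are percent growth following 48 h exposure of cells in 96-well plates to a single concentration of compound; below 10 was considered active.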 A number with no mark means an inactive call. Activity calls are given as the source filed them.

From PubChem BioAssay (NCI) come the findings set out here.

Common to all, as to experiment: NCI-60 one-dose screen, 48 h (100 = growth as untreated, 0 = no growth, -100 = all killed)
The test system of assay [1] is DU-145 prostate. The note with it: 10 µM unless noted.
Assay [2] deals with K-562 leukemia. The note with it: 10 µM unless noted.
Assay [3] concerns MALME-3M melanoma. The conditions noted are these: 10 µM unless noted.
Assay [4] deals with MDA-MB-231 breast. The note with it: 10 µM unless noted.
The test system of assay [5] is RXF 393 renal. The note with it: 10 µM unless noted.
In assay [6] the test system is SF-268 CNS. The note with it: 10 µM unless noted.
Assay [7] has as its system SF-295 CNS. The conditions noted are these: 10 µM unless noted.
Assay [8] deals with SF-539 CNS. The conditions noted are these: 10 µM unless noted.
For assay [9], the system named is UACC-257 melanoma. The conditions noted are these: 10 µM unless noted.
The test system of assay [10] is M14 melanoma. The conditions noted are these: 10 µM unless noted.
The subject of assay [11] is HCT-15 colon. The conditions noted are these: 10 µM unless noted.
Assay [12] has as its system HT29 colon. The note with it: 10 µM unless noted.
Assay [13] deals with SNB-75 CNS. The conditions noted are these: 10 µM unless noted.
For assay [14], the system named is SNB-19 CNS. The conditions noted are these: 10 µM unless noted.
The test system of assay [15] is U251 CNS. The conditions noted are these: 10 µM unless noted.
Assay [16] relates to PC-3 prostate. The conditions noted are these: 10 µM unless noted.
Assay [17] has as its system SK-MEL-5 melanoma. The note with it: 10 µM unless noted.
Assay [18] relates to UACC-62 melanoma. The note with it: 10 µM unless noted.
Assay [19] has as its system LOX IMVI melanoma. The note with it: 10 µM.
Assay [20] relates to SK-MEL-28 melanoma. The conditions noted are these: 10 µM unless noted.

As to `CCC(C)(O)Cc1ccc(Cl)cc1` (configuration not stated), the growth in assay [1] is 114%; in [2] it was 99.3%; in [3], 110%; in assay [4], 95.7%; in assay [5], 101%; in assay [6] it was 106%. The growth is 94.6% in assay [7]; 104% in [8]; 108% in [9]; 101% in assay [10]; 103% in assay [11]; 103% in assay [12]. The growth in [13] is 88.2%; in assay [14], 102%; in assay [15], 101%; in assay [16] it was 94.5%; in assay [17] it was 91.6%; in assay [18], 101%. Besides, the growth in assay [19] was 103%; in assay [20], 112%.

For the compound `c1ccc2sc(SSN3CC4CCC(CC4)C3)nc2c1`, the growth in assay [1] is 128%; in assay [2], 91.8%; in assay [3], 101%; in assay [4], 101%; in [5], -29.5% (active); in assay [6], 122%. For the same compound, the growth in assay [7] is 108%; in assay [8] it was 94.9%; in [9], 120%; in assay [10] it was 110%; in assay [11] it was 110%; in [12], 114%. The growth is 85.8% in [13]; 105% in [14]; 106% in assay [15]; 100% in [16]; 97.9% in assay [17]; 90.5% in assay [18]. For the same compound, the growth in [19] was 92.1%.

On to `Cc1cc(I)nc2ccccc12`, for which the growth in [1] is 120%; in [2] it was 108%; in [3] it was 114%; in assay [4], 99.7%; in [5], 122%; in assay [6], 105%. In addition, the growth in assay [7] was 101%; in assay [8], 100%; in assay [9], 119%; in [10], 111%; in assay [11], 105%; in assay [12] it was 109%. The growth in assay [13] was 99.7%; in [14], 107%; in [15] it was 110%; in assay [16] it was 96.8%; in assay [17], 104%; in assay [18], 117%. Besides, the growth in [19] was 100%; in assay [20], 112%.

Take `CC/C(=C(/CC)c1ccc(O)cc1)c1ccc(O)cc1`: the growth was 84.1% in assay [1]; 27.5% in assay [2]; 54.5% in assay [3]; 58.7% in assay [4]; 65.1% in assay [5]; 63.9% in assay [6]. Also, the growth in assay [7] is 43.9%; in assay [8], 68.3%; in [9], 68.9%; in [10] it was 43.9%; in assay [11] it was 47.2%; in assay [12], 71.5%. Besides, the growth in assay [13] was 51.8%; in assay [14], 72.7%; in assay [15] it was 42.5%; in [16], 75.4%; in assay [17], 21.4%; in assay [18] it was 42.4%. Besides, the values for the growth in [19] and in assay [20] were 65.2% and 60.1%, respectively.

With `O=C1C=CC(=O)N1C1CCCCCCCCCCC1`, the growth in assay [1] was 88.1%; in assay [2], -2.11% (active); in [3] it was 72.9%; in assay [4], 99.8%; in [5], 64%; in assay [6], 100%. Besides, the growth in assay [7] is 90.8%; in assay [8], 98.5%; in assay [9], 66.6%; in [10], 80.8%; in [11] it was 88.6%; in assay [12], 45.2%. Also, the growth in [13] is 79.4%; in assay [14], 97.1%; in assay [15] it was 91.6%; in assay [16] it was 86.9%; in [17], 92.9%; in [18], 88.8%.

On to `COc1cc2c(c(OC)c1OC)-c1ccc(NCc3ccccc3)c(=O)cc1[C@@H](NC(C)=O)CC2`, for which the growth in assay [1] was 1.24% (active); in [2] it was 2.48% (active); in assay [3], 40.3%; in assay [4], -3.82% (active); in assay [5], 51.8%; in assay [6], 25.3%. Besides, the growth in assay [7] was -36.2% (active); in [8], 0.134% (active); in assay [9] it was 63.4%; in assay [10], 13.6%; in assay [11] it was 11.5%; in assay [12], -8.12% (active). Also, the growth in [13] is 32.9%; in [14] it was 64.2%; in [15], 19%; in [16], 21.8%; in assay [17] it was -25% (active); in assay [18] it was 24.9%. Also, the growth in assay [19] was 21.2%; in [20], 42.2%.

`CC1(C)CCCC2=C1C(=O)N(SC(Cl)(Cl)Cl)C2=O`: the growth in assay [1] was 102%; in assay [2], 43.1%; in assay [3], 75.9%; in assay [4], 95.9%; in [5], 90%; in assay [6], 103%. The growth in assay [7] is 84.5%; in assay [8], 95.9%; in [9], 97.2%; in assay [10] it was 93.6%; in assay [11] it was 85.9%; in [12] it was 93.5%. Also, the growth in [13] was 96.9%; in assay [14], 91.2%; in assay [15], 93.8%; in assay [16], 89.5%; in [17], 98%; in assay [18] it was 96.1%. Besides, the growth in assay [19] was 83.9%; in assay [20] it was 99.4%.

With `O=C1/C(=C/c2ccccn2)CCc2ccccc21`, the growth in assay [1] is 103%; in assay [2] it was 7.2% (active); in assay [3], 103%; in assay [4] it was 106%; in [5] it was 107%; in [6], 102%. Further, the growth in assay [7] was 96.8%; in assay [8], 95.4%; in assay [9], 105%; in assay [10], 108%; in [11], 95.3%; in assay [12] it was 97.6%. Moreover, the growth in assay [13] is 97.7%; in assay [14], 97%; in assay [15] it was 100%; in assay [16] it was 94.6%; in assay [17] it was 97.2%; in assay [18], 97.5%. The growth is 86.5% in assay [19] and 111% in [20].
